Experimental data taken from PubChem BioAssay.
Values joined by “and” are separate entries in the source; they are usually repeats but may differ in a detail not shown here. Equal values may be shown once. Active and inactive are the calls of the source.

Experiments:
[1] = tested on: PRMT1 (protein arginine N-methyltransferase 1); experiment: small molecules binding arginine methyltransferase PRMT1 – biochemical, small-molecule microarray, 635 nm fluorescence, primary screen (AID 1088); details: higher = more signal;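 also: binding of Prmt1 protein to compounds spotted on small-molecule microarray slides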
[2] = growth effects on S. cerevisiae YJM789 – YJM789 clinical isolate, OD600, 24 h, basal, primary screen (AID 1089); details: higher = more signal, called active from +8 up or from −8 down;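 also: growth of clinical yeast isolate S. cerevisiae YJM 789 seeded 1000 cells per well; test concentration not given here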
[3] = S. pombe growth modifiers, basal conditions – strain 972, OD600, 24 h, no modulator, primary screen (AID 1090);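 also: basal condition with compound alone and no growth modifier present; test concentration not given here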; details: S. pombe 972 growth, higher = more signal, called active from +8 up or from −8 down
[4] = budding yeast growth modifiers under rapamycin – strain BY4716, OD600, 96 h, primary screen (AID 1091); also: test concentration not given here; details: S. cerevisiae BY4716 + rapamycin, higher = more signal, called active from +8 up or from −8 down
[5] = molecular target: Torsin-1A-interacting protein 2 (Homo sapiens) (UniProt Q8NFQ8); experiment: small molecules binding lysate-expressed LULL1 – cell lysate, human LULL1 lysate, 635/667 nm fluorescence, primary screen (AID 1092); details: small-molecule microarray, hLULL1 lysate binding, 635 nm fluorescence; higher = more signal;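 also: probe is lysate of COS7 cells overexpressing human LULL1; score merges per-feature 667 nm fluorescence with signal-to-noise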
Sequence of Torsin-1A-interacting protein 2 (Homo sapiens) (Q8NFQ8 whole entry, looked up): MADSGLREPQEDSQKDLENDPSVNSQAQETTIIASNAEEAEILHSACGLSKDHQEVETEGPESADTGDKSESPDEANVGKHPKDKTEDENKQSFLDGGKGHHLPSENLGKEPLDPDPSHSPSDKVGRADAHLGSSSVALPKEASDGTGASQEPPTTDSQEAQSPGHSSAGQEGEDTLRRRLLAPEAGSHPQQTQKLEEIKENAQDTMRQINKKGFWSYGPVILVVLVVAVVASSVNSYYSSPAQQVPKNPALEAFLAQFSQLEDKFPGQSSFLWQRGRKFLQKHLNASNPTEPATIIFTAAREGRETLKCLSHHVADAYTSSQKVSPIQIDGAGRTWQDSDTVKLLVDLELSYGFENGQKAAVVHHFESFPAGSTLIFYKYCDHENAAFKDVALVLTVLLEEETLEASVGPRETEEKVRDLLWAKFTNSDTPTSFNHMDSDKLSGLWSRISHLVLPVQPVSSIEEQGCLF

[6] = optical density change of DRC41 E. coli – strain DRC41, OD650, 24 h, E. coli filamentation project, primary screen (AID 1093);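 also: MC1000 strain lacking acrAB efflux and sulA so SOS filamentation is blocked; test concentration not given here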; details: E. coli DRC41 growth, higher = more signal, called active from +8 up or from −8 down
[7] = probe aLefty2 binding to arrayed compounds – biochemical, biotinylated probe, 635/667 nm fluorescence, primary screen (AID 1094); details: small-molecule microarray, higher = more signal;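 also: score merges spot fluorescence near 667 nm with spot signal-to-noise ratio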
[8] = tested on: Noggin (protein binding on small-molecule microarray); experiment: small molecules binding Noggin protein – biochemical, 635/667 nm fluorescence, primary screen (AID 1095); details: 635 nm fluorescence, higher = more signal;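 also: score merges 667 nm feature fluorescence with signal to noise over triplicate slides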
[9] = molecular target: Neurogenic locus notch homolog protein 3 (Homo sapiens) (UniProt Q9UM47); experiment: small molecules binding NOTCH3 protein – biochemical, 635/667 nm fluorescence, primary screen (AID 1096); details: small-molecule microarray, 635 nm fluorescence, higher = more signal
Sequence of Neurogenic locus notch homolog protein 3 (Homo sapiens) (Q9UM47 whole entry, looked up): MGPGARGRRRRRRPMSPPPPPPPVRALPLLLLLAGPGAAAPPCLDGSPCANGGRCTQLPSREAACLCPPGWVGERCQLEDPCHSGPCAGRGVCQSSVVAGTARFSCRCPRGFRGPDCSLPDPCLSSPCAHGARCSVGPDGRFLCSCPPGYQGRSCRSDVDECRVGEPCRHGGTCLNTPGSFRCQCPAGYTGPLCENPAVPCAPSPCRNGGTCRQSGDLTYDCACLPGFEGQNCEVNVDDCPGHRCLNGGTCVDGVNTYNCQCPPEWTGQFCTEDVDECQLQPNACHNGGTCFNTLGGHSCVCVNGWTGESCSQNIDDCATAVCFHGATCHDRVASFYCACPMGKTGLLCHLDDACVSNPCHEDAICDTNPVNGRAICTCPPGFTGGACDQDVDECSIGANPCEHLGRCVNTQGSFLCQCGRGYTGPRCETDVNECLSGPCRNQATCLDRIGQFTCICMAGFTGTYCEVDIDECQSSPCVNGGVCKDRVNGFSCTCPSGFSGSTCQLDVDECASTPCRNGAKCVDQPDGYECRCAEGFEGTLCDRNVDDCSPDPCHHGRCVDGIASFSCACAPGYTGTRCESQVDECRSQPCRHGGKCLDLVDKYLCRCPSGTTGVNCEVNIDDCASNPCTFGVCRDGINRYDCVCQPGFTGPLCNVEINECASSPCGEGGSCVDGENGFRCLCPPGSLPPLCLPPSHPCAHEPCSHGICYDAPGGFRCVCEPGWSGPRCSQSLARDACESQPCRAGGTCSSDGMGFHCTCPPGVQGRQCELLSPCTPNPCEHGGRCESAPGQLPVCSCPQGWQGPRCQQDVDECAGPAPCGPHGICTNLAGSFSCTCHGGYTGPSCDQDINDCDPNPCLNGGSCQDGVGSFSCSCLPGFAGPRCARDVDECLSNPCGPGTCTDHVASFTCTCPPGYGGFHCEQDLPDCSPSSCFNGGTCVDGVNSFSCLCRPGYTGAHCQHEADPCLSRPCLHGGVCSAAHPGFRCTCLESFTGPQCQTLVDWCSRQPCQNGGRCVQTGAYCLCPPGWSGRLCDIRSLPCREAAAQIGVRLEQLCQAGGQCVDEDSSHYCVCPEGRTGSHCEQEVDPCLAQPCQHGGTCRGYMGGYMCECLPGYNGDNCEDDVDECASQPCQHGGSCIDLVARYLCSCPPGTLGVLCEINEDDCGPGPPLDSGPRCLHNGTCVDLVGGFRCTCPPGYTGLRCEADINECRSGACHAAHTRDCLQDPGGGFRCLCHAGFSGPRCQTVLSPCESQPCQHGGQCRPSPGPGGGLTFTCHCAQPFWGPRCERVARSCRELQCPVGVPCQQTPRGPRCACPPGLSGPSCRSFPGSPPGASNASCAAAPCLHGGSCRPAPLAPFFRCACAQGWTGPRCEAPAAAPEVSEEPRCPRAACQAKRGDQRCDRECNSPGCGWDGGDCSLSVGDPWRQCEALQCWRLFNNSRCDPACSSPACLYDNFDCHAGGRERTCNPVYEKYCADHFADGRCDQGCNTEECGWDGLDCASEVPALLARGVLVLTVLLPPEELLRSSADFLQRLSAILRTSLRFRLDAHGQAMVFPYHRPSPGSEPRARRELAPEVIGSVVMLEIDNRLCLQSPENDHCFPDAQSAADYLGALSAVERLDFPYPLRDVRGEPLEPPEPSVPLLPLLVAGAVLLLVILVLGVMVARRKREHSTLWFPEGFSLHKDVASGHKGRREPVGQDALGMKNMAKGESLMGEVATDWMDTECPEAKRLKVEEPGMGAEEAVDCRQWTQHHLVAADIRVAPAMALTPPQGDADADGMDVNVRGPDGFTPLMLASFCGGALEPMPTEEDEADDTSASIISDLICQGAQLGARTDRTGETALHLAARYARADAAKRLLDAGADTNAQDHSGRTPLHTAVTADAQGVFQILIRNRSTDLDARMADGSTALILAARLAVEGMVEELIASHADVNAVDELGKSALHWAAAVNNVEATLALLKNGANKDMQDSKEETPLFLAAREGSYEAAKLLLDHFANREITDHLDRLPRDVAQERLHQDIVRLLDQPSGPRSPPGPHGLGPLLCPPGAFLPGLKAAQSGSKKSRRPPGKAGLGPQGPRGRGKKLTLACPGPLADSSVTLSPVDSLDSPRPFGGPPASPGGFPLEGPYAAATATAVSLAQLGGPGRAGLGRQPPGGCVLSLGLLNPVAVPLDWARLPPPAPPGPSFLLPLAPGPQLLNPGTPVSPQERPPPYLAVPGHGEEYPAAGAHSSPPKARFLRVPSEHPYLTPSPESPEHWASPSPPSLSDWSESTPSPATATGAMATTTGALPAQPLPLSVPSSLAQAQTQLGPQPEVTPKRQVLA

[10] = probe aEGFR binding to arrayed compounds – biochemical, biotinylated probe, 635/667 nm fluorescence, primary screen (AID 1097); details: small-molecule microarray, higher = more signal;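 also: probe is a biotinylated anti-EGFR antibody binding compounds printed on slides; score combines fluorescence near 667 nm and signal to noise of each spot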
[11] = tested on: Plasmodium falciparum Sir2 (PF13_0152, Sir2A); experiment: Plasmodium falciparum Sir2A binding compounds – biochemical, small-molecule microarray, 635 nm fluorescence, primary screen (AID 1098); details: fluorescence 635 nm, higher = more signal;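 also: score merges spot fluorescence intensity with its signal-to-noise ratio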
[12] = probe aDKK1 binding to arrayed compounds – biochemical, biotinylated probe, 635/667 nm fluorescence, primary screen (AID 1099); details: small-molecule microarray, higher = more signal;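 also: score merges 667nm spot fluorescence with signal to noise across triplicate slides; reference of the scale not given here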
[13] = probe aCHRDL2 binding to arrayed compounds – biochemical, biotinylated probe, 635/667 nm fluorescence, primary screen (AID 1100); details: small-molecule microarray, higher = more signal
[14] = change in splice reporter luminescence, either direction, cell-based, HEK293, spliceosome inhibition project, primary screen (AID 1101); details: HEK293 splicing luciferase reporter, 24 h, higher = more signal, called active from +8 up or from −8 down;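 also: HEK293 cells carrying a splicing-competent luciferase reporter gene; test concentration not given here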
[15] = molecular target: Fibroblast growth factor 10 (Homo sapiens) (UniProt O15520); experiment: compounds binding fibroblast growth factor 10 – biochemical, small-molecule microarray, 635 nm fluorescence, primary screen (AID 1102); details: FGF10 binding, fluorescence 635 nm, higher = more signal
Sequence of Fibroblast growth factor 10 (Homo sapiens) (O15520 whole entry, looked up): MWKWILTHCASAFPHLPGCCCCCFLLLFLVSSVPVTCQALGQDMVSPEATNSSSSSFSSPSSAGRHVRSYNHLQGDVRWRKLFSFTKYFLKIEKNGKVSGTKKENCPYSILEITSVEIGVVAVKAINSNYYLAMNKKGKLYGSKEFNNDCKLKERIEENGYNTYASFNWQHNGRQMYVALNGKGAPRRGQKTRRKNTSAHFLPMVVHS

[16] = tested on: glycogen synthase kinase-3 (GSK3A per assay name; protocol says GSK3B); experiment: compounds binding glycogen synthase kinase-3 – biochemical, small-molecule microarray, 635 nm fluorescence, GSK3A, primary screen (AID 1103); details: fluorescence 635 nm, higher = more signal; also: the record names both GSK3A and GSK3B
[17] = molecular target: Epidermal growth factor receptor (Homo sapiens) (UniProt P00533); experiment: compounds binding epidermal growth factor receptor – biochemical, small-molecule microarray, 635 nm fluorescence, primary screen (AID 1104); details: EGFR binding, higher = more signal;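 also: score merges 667 nm emission intensity with spot signal to noise over triplicate slides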
Sequence of Epidermal growth factor receptor (Homo sapiens) (P00533 whole entry, looked up): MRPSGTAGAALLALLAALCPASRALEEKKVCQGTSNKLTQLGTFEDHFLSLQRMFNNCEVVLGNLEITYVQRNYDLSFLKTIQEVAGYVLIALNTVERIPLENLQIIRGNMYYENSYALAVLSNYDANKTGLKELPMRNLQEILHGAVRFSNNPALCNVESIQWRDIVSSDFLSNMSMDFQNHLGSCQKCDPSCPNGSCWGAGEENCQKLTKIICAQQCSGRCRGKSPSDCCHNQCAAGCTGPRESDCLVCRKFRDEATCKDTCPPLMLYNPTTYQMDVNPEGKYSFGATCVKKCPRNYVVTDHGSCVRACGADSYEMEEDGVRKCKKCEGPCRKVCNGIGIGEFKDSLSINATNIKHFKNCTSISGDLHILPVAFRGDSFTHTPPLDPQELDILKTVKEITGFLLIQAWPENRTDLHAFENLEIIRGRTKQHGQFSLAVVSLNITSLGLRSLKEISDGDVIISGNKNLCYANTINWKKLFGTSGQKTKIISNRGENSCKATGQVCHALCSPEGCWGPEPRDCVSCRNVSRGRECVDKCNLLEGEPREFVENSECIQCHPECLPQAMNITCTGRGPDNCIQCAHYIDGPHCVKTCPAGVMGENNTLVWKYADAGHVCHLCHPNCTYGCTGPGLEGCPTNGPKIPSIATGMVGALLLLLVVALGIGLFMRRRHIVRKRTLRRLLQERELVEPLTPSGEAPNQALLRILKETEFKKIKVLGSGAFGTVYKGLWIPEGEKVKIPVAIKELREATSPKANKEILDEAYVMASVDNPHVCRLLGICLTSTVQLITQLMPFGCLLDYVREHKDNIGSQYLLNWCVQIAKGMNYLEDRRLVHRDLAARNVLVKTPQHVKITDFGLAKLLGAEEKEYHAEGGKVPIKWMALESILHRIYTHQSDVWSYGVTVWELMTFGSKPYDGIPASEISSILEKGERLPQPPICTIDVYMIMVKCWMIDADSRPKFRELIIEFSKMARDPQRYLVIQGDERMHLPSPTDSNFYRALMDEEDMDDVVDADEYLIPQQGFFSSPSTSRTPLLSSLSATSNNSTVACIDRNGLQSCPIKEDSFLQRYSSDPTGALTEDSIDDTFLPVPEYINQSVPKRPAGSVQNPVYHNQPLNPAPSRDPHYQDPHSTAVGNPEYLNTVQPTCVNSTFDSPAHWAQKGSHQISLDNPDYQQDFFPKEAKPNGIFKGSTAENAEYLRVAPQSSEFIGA

[18] = molecular target: Follistatin-related protein 3 (Homo sapiens) (UniProt O95633); experiment: compounds binding follistatin-related protein 3 – biochemical, small-molecule microarray, 635 nm fluorescence, primary screen (AID 1105); details: FSTL3 binding, higher = more signal;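 also: score merges emission near 667 nm and signal to noise per printed spot across three slides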
Sequence of Follistatin-related protein 3 (Homo sapiens) (O95633 whole entry, looked up): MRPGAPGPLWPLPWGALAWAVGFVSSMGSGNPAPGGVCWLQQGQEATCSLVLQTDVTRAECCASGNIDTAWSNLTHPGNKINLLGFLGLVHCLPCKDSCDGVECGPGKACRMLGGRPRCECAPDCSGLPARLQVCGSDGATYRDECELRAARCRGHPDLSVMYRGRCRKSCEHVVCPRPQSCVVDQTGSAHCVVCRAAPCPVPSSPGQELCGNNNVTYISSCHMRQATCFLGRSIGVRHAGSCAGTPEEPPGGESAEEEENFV

[19] = molecular target: Dickkopf-related protein 1 (Homo sapiens) (UniProt O94907); experiment: small molecules binding DKK1 protein – biochemical, small-molecule microarray, 635 nm fluorescence scan, primary screen (AID 1106); details: higher = more signal;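 also: score merges emission near 667 nm with signal to noise over three replicate slides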
Sequence of Dickkopf-related protein 1 (Homo sapiens) (O94907 whole entry, looked up): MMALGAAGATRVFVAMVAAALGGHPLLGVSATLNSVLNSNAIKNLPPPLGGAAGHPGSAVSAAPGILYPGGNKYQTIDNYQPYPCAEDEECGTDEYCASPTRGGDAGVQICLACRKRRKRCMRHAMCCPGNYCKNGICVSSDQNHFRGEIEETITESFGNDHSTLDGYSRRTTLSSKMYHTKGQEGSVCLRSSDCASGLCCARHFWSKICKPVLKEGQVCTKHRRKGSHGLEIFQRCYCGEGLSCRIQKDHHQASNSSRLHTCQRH

[20] = tested on: Inhibin beta A chain (activin A); experiment: small molecules binding activin A – biochemical, small-molecule microarray, 635 nm fluorescence scan, primary screen (AID 1107); details: INHBA, higher = more signal;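 also: mouse activin A protein probed at 4.33 µg/mL on printed slides; score merges bound-protein fluorescence near 667 nm with spot signal-to-noise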

Row | Structure (SMILES) | composite z-score [1] | z-score [2] | z-score [3] | z-score [4] | composite z-score [5] | z-score [6] | composite z-score [7] | composite z-score [8] | composite z-score [9] | composite z-score [10] | composite z-score [11] | composite z-score [12] | composite z-score [13] | z-score [14] | composite z-score [15] | composite z-score [16] | composite z-score [17] | composite z-score [18] | composite z-score [19] | composite z-score [20]
1 | C=CCN(CCCC)C(=O)C1N(CCCCCCO)C(=O)C2C(C(=O)O)C3C=CC21O3 (stereo not given) | -0.448 and -0.52 | 0.0812 (inactive) and -0.104 (inactive) | 0.496 (inactive) and -0.0666 (inactive) | -0.282 (inactive) and -0.642 (inactive) | -0.179 and 2.36 | -0.909 (inactive) and -0.855 (inactive) | 0.0397 and -0.0936 | -3.5 and -2.6 | -1.8 and -1.2 | -0.485 and -0.356 | 1.64 and 0.937 | -0.288 and -0.0191 | 1.02 and 0.849 | 0.671 (inactive) and -0.0103 (inactive) | -1.87 and -1.39 | -1.1 | -1.93 and -1.35 | -2.74 and -2.04 | -2.67 and -3.18 | -2.85 and -2.5
2 | C=CCN(C(=O)C1N(c2c(Cl)cccc2CO)C(=O)C2C(C(=O)O)C3C=CC21O3)C(C)(C)C (stereo not given) | -0.17 and -0.656 | 0.61 (inactive) and -1.92 (inactive) | 0.857 (inactive) and -1.43 (inactive) | -0.509 (inactive) and -0.74 (inactive) | 0.893 and -1.28 | 2.58 (inactive) and 1.44 (inactive) | -0.359 and -0.152 | -1.7 and -1.45 | -0.873 and -0.616 | -0.403 and -0.366 | 0.769 and -1.57 | -0.525 and -0.241 | -0.269 and 0.798 | -0.859 (inactive) and -1.07 (inactive) | -0.788 and -1.43 | -1.39 and -0.911 | -1.85 and -0.913 | -0.332 and 0.322 | -2.02 and -2.22 | -0.918 and -0.985
3 | CC(CO)N1C(=O)[C@@H]2C3C(=O)OCCC=C[C@H]3OC23C=CCN(c2ccc(Cl)cc2)C(=O)[C@@H]13 (stereo not given in full) | -1.06 and 1.32 | 1.37 (inactive) and -1.45 (inactive) | 0.628 (inactive) and -1.21 (inactive) | 0.872 (inactive) and -0.713 (inactive) | -0.81 and 3.57 | 0.226 (inactive) and -0.379 (inactive) | 0.149 and -0.0998 | -2.2 and -0.556 | -1.43 and 0.107 | -0.186 and -0.0788 | 1.13 and 1.84 | -0.0514 and 0.0818 | 0.574 and 0.715 | 0.14 (inactive) and 0.899 (inactive) | -1.16 and 0.322 | -1.61 and -0.251 | -0.911 and -0.867 | -1.14 and -0.558 | -1.33 and -0.412 | 0.137 and 0.88
4 | C=CC[C@H](O)c1ccc(OCCO)cc1 | -0.145 and -1.37 | -0.192 (inactive) and -0.831 (inactive) | -0.228 (inactive) and -0.917 (inactive) | -0.389 (inactive) and -1.19 (inactive) | -0.435 and -2.14 | -0.646 (inactive) and -0.812 (inactive) | -0.0653 and -0.181 | -0.292 and 0.249 | -0.847 and -0.324 | -0.162 and -0.191 | 0.142 and -0.925 | 0.203 and -0.308 | 0.777 and 0.484 | 0.296 (inactive) and 2.7 (inactive) | -0.603 and -0.328 | -0.92 and -2.17 | -0.883 and -0.455 | -0.382 and -0.0904 | -1.06 and -0.251 | 0.149 and 0.677
5 | C=CCN(C(=O)C1N(c2ccc(CCO)cc2)C(=O)C2C(C(=O)O)C3C=CC21O3)c1ccc(OC)cc1 (stereo not given) | -0.133 and -0.497 | 0.156 (inactive) and -0.236 (inactive) | 0.332 (inactive) and -0.577 (inactive) | 0.131 (inactive) and -1.62 (inactive) | 0.0657 and -1.42 | 0.683 (inactive) and 2.67 (inactive) | -0.0641 and 0.0524 | -1.24 and -0.818 | 0.0568 and -1.8 | -0.302 and -0.367 | 1.07 and -0.0141 | -0.0654 and -0.638 | 0.581 and 0.683 | 0.119 (inactive) and -0.374 (inactive) | -0.0665 and -1.53 | -0.313 and -1.1 | -1.33 and -1.47 | -1.01 and -0.528 | -1.35 and -0.641 | -2.09 and -3.41
6 | C=CCN(CCCC)C(=O)C1N(c2ccc(CCO)cc2)C(=O)C2C(C(=O)O)C3C=CC21O3 (stereo not given) | 0.0734 and -0.79 | -0.844 (inactive) and -0.115 (inactive) | -0.261 (inactive) and -0.527 (inactive) | -0.0659 (inactive) and 0.252 (inactive) | -1.07 and 0.53 | 1.13 (inactive) and 2.05 (inactive) | 0.113 and 0.0553 | -2.44 and -3.58 | -1.38 and -1.27 | -0.226 and -0.317 | -1.39 and 1.08 | -0.112 and -0.229 | 0.354 and 1.07 | -0.378 (inactive) and 0.182 (inactive) | -1.48 and -1.93 | -1.54 and -1.22 | -1.51 and -2.06 | -1.76 and -2.15 | -2.31 and -3.32 | -1.59 and -3.61
7 | COC(=O)C1=C(C)N(Cc2ccccc2)[C@]23O[C@](C(=O)OC)(C(=O)N2[C@@H]1c1ccccc1)[C@H]1C(=O)N(c2ccccc2)C(=O)[C@H]13 | 0.343 and -0.0383 | 0.434 (inactive) and 0.397 (inactive) | -0.261 (inactive) and -0.858 (inactive) | -0.558 (inactive) and 0.264 (inactive) | 1.14 and 0.69 | 0.102 (inactive) and 0.185 (inactive) | -0.0812 and -0.0245 | 0.468 and 0.611 | 0.649 and 1.11 | 0.253 and 0.0534 | 0.224 and 0.295 | -0.0965 and 0.134 | -0.362 and -0.418 | 0.0537 (inactive) and -0.654 (inactive) | 0.775 and 1.09 | 0.989 and 0.463 | 0.367 and 0.392 | 0.514 and 0.835 | 0.629 and 0.666 | 0.111 and -0.155
